# Measurements reported in PubChem BioAssay AID485297 (National Center for Advancing Translational Sciences (NCATS), 2010).
# About 9,100 (2.8%) of roughly 320,000 compounds were called active. Not shown: some 3% with an inconclusive outcome. The list comes from a sample in which actives are over-represented; it also holds similar structures and randomly drawn compounds. Values without a mark were called inactive. The call rests on the fitted dose curve; in most records, active means well fitted activation curve with a large enough effect; inconclusive means small, poorly fitted or top-dose-only effect; inactive means no such curve, though single readings can be large or run the other way.
# Test: qHTS Assay for Rab9 Promoter Activators; further: nearly all actives have a fitted effect of over 60% in size; on activation, negative = inhibition: % of control where 0% means no effect
# Conditions: Huh7 Rab9 promoter-luciferase reporter, luminescence, 24 h; series mostly up to 9.22 µM; activation, negative = inhibition: at the top concentration
# Outline: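 Huh7 reporter line, Rab9 promoter upstream of luciferase. Compound exposure 24 h at 37 °C in reduced-serum medium with 10% FBS. Read-out: luminescence.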
# Potency means the concentration at half of the fitted maximal effect.
Compound,"activation, negative = inhibition",Potency
COc1ccc(OC)c(-c2csc(-c3cccs3)n2)c1,5.35%,–
Cc1ccc2c(c1)c1ncnc(N3CCc4ccccc4C3)c1n2C,28.8%,–
CCOC(=O)c1c(C)[nH]c(C(=O)OCC(=O)c2ccc(OC)cc2OC)c1C,3.1%,–
Cc1c([N+](=O)[O-])c(N)nn1C,-0.146%,–
Cc1ccc(F)cc1NC(=O)CSCc1c(C)noc1C,-11.3%,–
Cc1cc2nc(SCCN3CCOCC3)[nH]c2cc1C,–,3.55 µM (active)
Cc1cnc(C(=O)OCC(=O)N2CCc3ccccc32)cn1,5.77%,–
COc1ccc([N+](=O)[O-])cc1NC(=O)CCc1ccccc1,8.53%,–
O=C(COC(=O)c1ccc(Oc2ccccc2)cc1)Nc1nnc(-c2ccccc2)o1,-3.52%,–
COc1ccc(/C=N/Nc2nc(-c3ccc(C)cc3)c(C#N)c(=O)[nH]2)cc1,4.07%,–
O=C(Nc1cccc(CCc2ccccn2)c1)c1ccc(Cl)cc1,-8.69%,–
C/C(=N\Nc1nc(Nc2ccccc2)nc(N2CCOCC2)n1)c1cccs1,-9.1%,–
COC(=O)c1ccc(NCC(=O)c2ccccc2)cc1,–,1.78 µM (active)
Nc1nonc1-c1noc(-c2ccc(Br)o2)n1,4.09%,–
O=C(c1ccc(F)cc1)n1c(=S)nc2ccccn21,–,0.891 µM (active)
Cc1[nH]c2ccccc2c1SCC(=O)Nc1nccs1,–,4.47 µM (active)
Cc1ccc2cc(/C=N/Nc3ccc(C(=O)O)cc3)c(Cl)nc2c1,–,1.26 µM (active)
COC(=O)c1cc(NS(=O)(=O)c2ccc3c(c2)c(=O)n(C)c(=O)n3C)cc(C(=O)OC)c1,-1.46%,–
COc1cccc(COc2ccc(N(C)S(=O)(=O)c3ccccc3)cc2)c1,-0.555%,–
CCCC(=O)n1nc(-c2ccccc2)nc1N,-0.188%,–
CCC1(C)NC(=O)N(CC(=O)N2CCN(c3cccc(Cl)c3)CC2)C1=O (centres undefined),-5.43%,–
COc1ccc(-n2c(-c3ccc(OC)c(OC)c3)n[nH]c2=S)cc1,0.467%,–
Cc1cc(C)cc(NC(=O)C(c2ccccc2)N2CCN(CC(=O)N3CCCC3)CC2)c1 (centres undefined),-6.26%,–
Cc1cccc(C(=O)OCC(=O)Nc2ccc(F)cc2)c1,0.584%,–
Cc1nn2c(=O)cc(COC(=O)c3ccc(NC(=O)C(C)(C)C)cc3)nc2s1,-12.2%,–
CC(C)c1ccc(S(=O)(=O)N2CCN(C(C)C(=O)NC3CCCC3)CC2)cc1 (centres undefined),-5.78%,–
Cc1ccc(S(=O)(=O)NCCNC(C)c2ccc(Br)cc2)cc1 (centres undefined),-8.2%,–

Compound,"activation, negative = inhibition",Potency
CC(C)C[C@H](NC(=O)[C@H](O)[C@H](N)Cc1ccccc1)C(=O)O,-1.46% [at 46.1 µM],–
CS(=O)(=O)N1CCN(c2cccc(Cl)n2)CC1,-4.47%,–
CCCc1nc2ccccc2c(=O)n1NC(=O)c1c(O)c2ccccc2[nH]c1=O,-0.479%,–
COc1ccc(Cl)cc1NC(=O)CN(C)C(=O)c1ccc2n[nH]nc2c1,-1.33%,–
O=C(Nc1ccon1)c1sc2ccccc2c1Cl,–,3.16 µM (active)
Cc1ccccc1N1CCN(C2CCCN(C(=O)c3cn4c(C)cccc4n3)C2)CC1 (centres undefined),0.145%,–
COc1ccc(-c2cc(C(=O)NCCCN3CCCC3=O)c3ccccc3n2)cc1OC,8.83%,–
COc1ccc2c(Cl)c(C(=O)NCc3ccco3)sc2c1,–,3.16 µM (active)
O=C(Nc1ccccc1)Nc1nc2ccccc2s1,–,1.12 µM (active)
Cc1ccc(-c2csc(NC(=O)Cn3[nH]c(=O)c4ccccc4c3=O)n2)cc1,24.7%,–
O=c1cc(Cn2nnc(-c3ccc(Cl)cc3)n2)nc2sccn12,1.42%,–
O=C(Nc1ccccc1)c1ccc(NC(=O)c2cccs2)cc1,-0.308%,–
CC1CCN(c2ccc(-c3ccc(NC(=O)c4ccco4)cc3)nn2)CC1,–,3.55 µM (active)
COc1ccc(Cn2c(=S)[nH]c3cc(C(=O)N4CCCCC4)ccc3c2=O)cc1,1.59%,–
CCC[C@H]1CCCC/C=C\CCCC(=O)OCCN1C(=O)OC(C)(C)C,-5.47%,–
COc1ccc(-c2noc(CNC(=O)C(C)Oc3ccccc3)n2)cc1 (centres undefined),-1.61%,–
CC(C(=O)NC1CCCC1)N1CCN(S(=O)(=O)c2ccccc2Cl)CC1 (centres undefined),-5%,–
Cc1ccn2cc(C(=O)NC3CCN(Cc4ccccc4)CC3)nc2c1,-8.26%,–
COc1ccc(NS(=O)(=O)c2cc(NC(=O)COc3ccccc3F)ccc2OC)cc1,1.94%,–
Nc1c(C(=O)c2cccs2)sc2nsc(SCCN3CCCCC3)c12,–,2.51 µM (active)
CCC1CCC2(CC1)NC(=O)N(CC(=O)Nc1ccc(OC)cc1)C2=O (centres undefined),-5.48%,–
O=C(Nc1ccccc1)c1cc2ccccc2[nH]1,–,2.51 µM (active)
Cc1cccc(NC(=O)c2ccc3ccccc3n2)n1,–,3.16 µM (active)
CCCCSc1nnc(-c2ccc(NC(=O)CC)cc2)n1C,-0.478%,–
COc1ccc([C@H]2CC(=O)C=C(/C=C/c3ccccc3)C2)cc1,29.8%,–
CCn1cnc2scc(-c3ccc(C)c(C)c3)c2c1=O,-0.893%,–
CCOc1ccc(-n2c(SCC(N)=O)nnc2-c2ccco2)cc1,0.124%,–
